Only some compounds are listed: those with a hit (about 1.3% of all), similar ones and a draw of the others.
E coli Lon inh – E. coli protease La inhibition | P0A9M0 | purified E. coli Lon protease, fluorescence polarization | inhibition, % at 7.94 µM | hit rate 0.42% among 360,000 | AID 602123; in the data active = inhibition above about 13%, passing the limit was not always enough
MCL1-BIM inh – disrupts human MCL1 binding to BIM-BH3 peptide. inhibition, % at 10.9 µM. hit rate 0.68% among 320,000. GST-MCL1 / FITC-Bim-BH3 fluorescence polarization;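 active = inhibition above the mean inhibition of all tested compounds plus 3 SD, set per campaign, cut at about 40% in these data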;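 also: higher means more loss of mP so more displacement of Bim peptide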
Target sequence (Q07820 whole entry, looked up): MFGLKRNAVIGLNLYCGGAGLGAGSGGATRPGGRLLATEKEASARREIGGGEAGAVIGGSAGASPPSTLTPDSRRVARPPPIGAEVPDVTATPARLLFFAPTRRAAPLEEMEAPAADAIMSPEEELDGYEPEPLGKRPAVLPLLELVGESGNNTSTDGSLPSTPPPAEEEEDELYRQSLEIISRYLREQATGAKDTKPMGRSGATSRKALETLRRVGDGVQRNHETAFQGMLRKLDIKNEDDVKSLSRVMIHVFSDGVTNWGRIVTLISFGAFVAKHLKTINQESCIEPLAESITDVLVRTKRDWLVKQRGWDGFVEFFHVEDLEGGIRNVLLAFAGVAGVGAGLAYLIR
GLD-1 TGE inh – GLD-1-TGE RNA interaction inhibition (C. elegans); hit rate 0.44% among 320,000; AID 2280; Q17339; inhibition, % at 5.96 µM; purified GLD-1 + fluorescein TGE RNA, fluorescence polarization;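 active = percent inhibition above a per-plate cutoff, the plate mean of test compounds plus 3 SD, cut at about 30% in these data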
Bcl-xL primary – Bcl-xL (human) inhibition. Q07817. hit rate 0.7% among 320,000. AID 2129. GST-Bcl-xL / FITC-Bim BH3 peptide fluorescence polarization. inhibition, % at 10.9 µM;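 active = inhibition above the mean of all tested compounds plus 3 SD, cutoff set per campaign, cut at about 30% in these data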;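 also: inhibitors lower millipolarization by displacing the labeled peptide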
Target sequence (Q07817 whole entry, looked up): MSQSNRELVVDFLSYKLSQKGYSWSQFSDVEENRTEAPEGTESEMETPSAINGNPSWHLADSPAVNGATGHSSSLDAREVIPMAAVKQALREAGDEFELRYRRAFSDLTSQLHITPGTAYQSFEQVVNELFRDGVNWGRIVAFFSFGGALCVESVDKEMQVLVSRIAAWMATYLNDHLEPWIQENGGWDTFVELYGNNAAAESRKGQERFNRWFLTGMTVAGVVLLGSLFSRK
LANA DNA inh – inhibitors of KSHV LANA C-terminal domain DNA binding | MBP-C-LANA/FAM-LBS DNA binding, fluorescence polarization | inhibition, % at 9 µM | hit rate 0.078% among 340,000;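 active = highest replicate inhibition at or above 60% at 9 µM, even if other replicates fall short; inactive = all replicates below 60% inhibition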
Keap1-Nrf2 PPI – disrupts human Keap1 binding to Nrf2 peptide; Q14145; Keap1 Kelch-Nrf2 peptide fluorescence polarization, 1536-well; inhibition, % at 9.4 µM; hit rate 0.15% among 340,000; in the data active = inhibition above about 12%; inconclusive = no clear call, values can overlap the other calls; inactive = below about 7.3%;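 also: human Keap1 Kelch domain with fluorescein labeled Nrf2 9mer peptide probe; higher means more block of Keap1 binding to Nrf2 peptide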
eLon confirm – E. coli Lon inhibition confirmation; shares compounds with E coli Lon inh; purified E. coli Lon, fluorescence polarization; inhibition, % at 7.94 µM; hit rate 31% among 1,400; in the data active = inhibition above about 16%
A number is an active result; - = inactive; ? = inconclusive; . = not tested or not shown; + = active, no number.

SMILES	E coli Lon inh	MCL1-BIM inh	GLD-1 TGE inh	Bcl-xL primary	LANA DNA inh	Keap1-Nrf2 PPI	eLon confirm
CCN(C(=O)COC(=O)c1ccccc1Cc1ccccc1)C1CCS(=O)(=O)C1 (stereo unspecified)	-	-	-	-	.	.	.
COCCn1c2nc(=O)n(-c3ccccc3)c(=O)c-2nc2ccccc21	+	.	.	.	.	.	+
O=Cc1cc(N=Nc2ccccc2Cl)ccc1O	25	-	-	-	-	-	36
Cc1ccc(N=C2CSC(=O)N2)cc1	-	-	-	-	-	-	.
Nc1ccc(-c2cnc3ccccc3n2)cc1	-	-	-	-	.	.	.
O=C(c1ccc(Cl)cc1)N1CCC2CC1c1cc(-c3ccccc3)ccc12 (stereo unspecified)	16	.	.	.	-	-	-
COc1ccc(NC(=O)c2noc3c2CCC3)cc1	-	-	-	-	-	-	.
Cc1ccc(N2C(=O)c3cccc4c(N)ccc(c34)C2=O)c2cccnc12	161	-	-	30	-	-	-
S=C1CCSc2ccc(Cl)cc2N1	-	.	.	.	-	-	.
Cc1ccc(S(=O)(=O)NC(=O)NCc2ccc(Cl)cc2)cc1	16	-	-	-	-	-	-
CSCCC(NC(=O)COc1ccccc1)C(=O)N1CCN(c2ccccc2O)CC1 (stereo unspecified)	71	-	-	-	-	-	-
CCOC(=O)c1c(C)[nH]c(C)c1S(=O)(=O)N(C)Cc1ccco1	-	-	-	-	-	-	.
O=C(O)c1ccc2c(c1)C1C=CCC1C(c1ccncc1)N2 (stereo unspecified)	-	-	-	-	-	-	.
O=C(CSc1ccccn1)Nc1ccc2ccccc2c1	.	-	-	-	.	.	.
Cc1ccc2c(C)c(C(=O)N(C)Cc3nccn3C)oc2c1C	-	-	-	-	-	-	.
O=c1oc(-c2ccco2)nc2ccccc12	-	-	-	-	-	-	.
CSc1nnc(C)c(=O)n1COC(=O)/C=C/c1ccc2c(c1)OCO2	-	-	-	-	-	-	.
Cc1cc2cc3c(=O)[nH]c(=O)cc-3n(CC(O)C(O)C(O)CO)c2cc1C (stereo unspecified)	87	.	.	.	.	.	91
CC(C)OP(=O)(CCP(=O)(OC(C)C)OC(C)C)OC(C)C	17	-	-	-	-	-	-
COc1cc(C2c3sc(=O)[nH]c3SC3C(=O)N(c4ccc(Br)cc4)C(=O)C32)ccc1O (stereo unspecified)	-	-	-	-	-	-	.
COc1cc2c(C#N)c(N3CCc4ccccc4C3)nc(N)c2c(N)n1	56	-	-	-	-	-	-
Cc1cc2cc(CNC(=O)c3ccc(S(=O)(=O)N4CCOCC4)cc3)ccc2n1C	24	-	-	-	-	-	-
Cc1ccc(COc2ccc(CNCCCN3CCCCCC3=O)cc2)cc1	-	-	-	-	-	-	.
O=C(COC(=O)c1ccccc1C(=O)OCC(=O)NCCc1c[nH]c2ccccc12)NCCc1c[nH]c2ccccc12	32	-	-	-	-	-	-
Cc1c(C2Nc3ccccc3NC3=C2C(=O)CC(C)(C)C3)cnn1C (stereo unspecified)	144	-	-	-	-	-	-
SMILES	E coli Lon inh	MCL1-BIM inh	GLD-1 TGE inh	Bcl-xL primary	LANA DNA inh	Keap1-Nrf2 PPI	eLon confirm
Cc1ccc(S(=O)(=O)N(C)c2ccc(C(=O)NC3CCCCC3)cc2)cc1	-	.	.	.	.	.	.
Cc1cc2cc(CNS(=O)(=O)c3ccc4ccccc4c3)ccc2n1C	16	-	-	-	-	-	-
CN(C(=O)CNc1ccccc1Cl)C1CCS(=O)(=O)C1 (stereo unspecified)	-	.	-	.	-	-	.
COc1ccc(C(=O)Nc2ccc(S(=O)(=O)Nc3ncccn3)cc2)cc1OC	21	-	-	-	-	-	-
O=C1c2ccccc2C(=O)N1c1ccccc1	-	.	.	.	-	-	.
CCOC(=O)NC(=O)/C(C#N)=C\Nc1sccc1C(=O)OC	+	+	+	+	-	?	-
COc1ccccc1NS(=O)(=O)c1cc(NC(=O)CN2C(=O)NC3(CCCC3)C2=O)ccc1C	-	-	-	-	-	-	.
Cc1ccc2cccc(N)c2n1	31	-	-	-	-	-	-
COC(=O)Nc1ccc(S(=O)(=O)Nc2ncccn2)cc1	27	-	-	-	-	-	-
COCCNc1nc(C)cc(-c2cc(C(=O)Nc3ccccc3)on2)n1	29	-	-	-	-	-	-
Cc1ccc(CNC(=O)CCc2c(C)nn(-c3ccc(N4CCOCC4)nn3)c2C)cc1	-	-	-	-	-	-	.
O=C(Nc1ccc(Cl)c(Cl)c1)c1ccc(Cn2c(=O)[nH]c3ccsc3c2=O)cc1	27	-	-	-	-	-	-
Clc1ccc(N=NN2CCOCC2)cc1	19	-	-	-	-	-	-
c1cc2ccc3ccc(CN4CCOCC4)c4ccc(c1)c2c34	17	-	-	-	-	-	-
O=C(NCCN1CCOCC1)c1cc(S(=O)(=O)NCCCN2CCCC2=O)ccc1Cl	40	-	-	-	-	-	-
CC(C)c1ccc(NC(=O)CN2C(=O)c3ccccc3S2(=O)=O)cc1	-	-	-	-	-	-	.
CC1(C)CC(=O)C2=C(C1)Nc1ccccc1NC2c1ccccc1F (stereo unspecified)	34	-	-	-	-	-	-
COCCn1nnnc1CN(Cc1ccco1)Cc1cc2cc3c(cc2[nH]c1=O)OCO3	23	-	-	-	-	-	-
CCOCCCNC(=O)C(NC(=O)c1ccccc1O)c1ccc(Cl)cc1 (stereo unspecified)	18	-	-	-	-	-	-
COc1ccc(CCN2C(=O)CC(N3CCN(S(=O)(=O)c4ccccc4)CC3)C2=O)cc1 (stereo unspecified)	12	-	-	-	-	-	-
CCOC(=O)C1=C(N)n2c(s/c(=C/c3ccco3)c2=O)=C(C(=O)OC)C1c1ccco1 (stereo unspecified)	-	-	-	-	-	-	.
CC(C)C(c1nnnn1Cc1ccco1)N1CCN(C2CCCC2)CC1 (stereo unspecified)	-	-	-	-	-	-	.
O=C1C(Cl)=C(NCCCO)C(=O)c2ccccc21	-	-	-	-	-	-	.
Cc1ccc(S(=O)(=O)NC(CCc2ccccc2)CC(=O)C(C)(C)C)cc1 (stereo unspecified)	.	-	-	-	.	.	.
Cc1sc2ncnc(N/N=C/c3cccc(O)c3)c2c1C	-	-	-	-	-	-	.
CC1(CCC(=O)N2CCCC(N3CCN(c4ccc(F)cc4)CC3)C2)CC1 (stereo unspecified)	13	-	-	-	-	-	-

Screens (PubChem)
